Test results published in PubChem BioAssay (NCI).
Values joined by “and” are separate entries in the source; they are usually repeats but may differ in a detail not shown here. Equal values may be shown once. The panel holds about 79,000 compounds, 15% with a hit somewhere; the sample as a whole holds those more often. Active and inactive are the calls of the source. Cut-off read from the data, not from the text of the source: active = growth inhibition above about 70%; inactive = the rest.

Tests used:
[1] = NCI Yeast Anticancer Drug Screen. Data for the rad50 strain (AID 155);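 note: 0% = growth of vehicle-only cultures of the same strain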; settings: S. cerevisiae rad50 strain growth inhibition; at 50.0 µM; hits give high values
Summary of the method: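 DNA repair mutant yeast, compound exposure, growth read-out; inhibition is taken relative to vehicle.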

[2] = NCI Yeast Anticancer Drug Screen. Data for the mec2-1 strain (AID 157); settings: S. cerevisiae mec2-1 strain, at 50.0 µM, hits give high values
Summary of the method: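 Cells of the genetically defined mec2-1 yeast strain are incubated with test compound. Inhibition of growth is calculated against vehicle-treated controls.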

[3] = NCI Yeast Anticancer Drug Screen. Data for the sgs1 mgt1 strain (AID 161);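 note: 0% = growth of cultures given vehicle only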; settings: S. cerevisiae sgs1 mgt1 strain, at 50.0 µM, hits give high values
Summary of the method: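 Read-out: growth inhibition vs vehicle controls. Cells: mutant yeast strain deficient in DNA damage repair.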

[4] = NCI Yeast Anticancer Drug Screen. Data for the cln2 rad14 strain (AID 165);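 note: 0% = growth equal to vehicle treated cultures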; settings: S. cerevisiae cln2 rad14 strain, at 50.0 µM, hits give high values
Summary of the method: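 The screen exposed genetically defined yeast (cln2 rad14) to test compounds and scored growth inhibition relative to vehicle-treated controls.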

[5] = NCI Yeast Anticancer Drug Screen. Data for the bub3 strain (AID 167); settings: S. cerevisiae bub3 mutant strain, at 50.0 µM, hits give high values
Summary of the method: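 In this screen, a yeast mutant lacking normal mitotic checkpoint function is challenged with compound. Relative growth versus vehicle gives the inhibition value.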

[6] = NCI Yeast Anticancer Drug Screen. Data for the mlh1 rad18 strain (AID 175); settings: S. cerevisiae mlh1 rad18 strain growth inhibition; at 50.0 µM; hits give high values
Summary of the method: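 Compound-treated yeast growth, normalised to vehicle controls. Strain bears defined DNA repair mutations.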

Measured: growth inhibition

S=c1nc[nH]c2ccccc12
inactive: [1] -2.5% and -12.8% | [2] -4.8% and -16.8% | [3] -11% and 12.9% | [4] -98.9% and -0.05% | [5] -2.75% and -2.25% | [6] 5% and 5.65%

CCCCc1c(C#N)c(=O)n2c(N)c(C(=O)OCC)cnc2c1SC
inactive: [1] -8.45% and 11.1% | [2] -3.4% and 14.9% | [3] 8.3% and -12.1% | [4] -7.6% and -34% | [5] 5.65% and -7.9% | [6] 9.15% and -5.05%

COC12C=CC(CC1)C(C)(C)C2O (stereo unspecified)
inactive: [1] 7.6% and 0.25% | [2] -0.75% and -7.75% | [3] -1.55% and -2.25% | [4] -11% and -14.2% | [5] 7.85% and 14.7% | [6] 4.25% and 1.9%

O=[N+]([O-])c1ccc2[nH]c(=S)[nH]c(=S)c2c1
inactive: [1] -27.1% and 17.1% | [2] -49.4% and 35.7% | [3] 5.25% and 51% | [4] 7.7% and 36.5% | [5] -5.7% and -1.3% | [6] 12.2% and 16.4%

CC(=O)Nc1ccc(S(=O)c2ccc(NC(C)=O)cc2)cc1
inactive: [1] -25.6% and 12% | [2] -21.3% and 9.5% | [3] -45.5% and 12.1% | [4] 7.1% and -22.4% | [5] -15.6% and 10.3% | [6] -34.8% and 24.6%

CCC(=O)Oc1cc(C)ccc1C(C)(C)C
inactive: [1] 1.4% and -18.1% | [2] 0.8% and -19.4% | [3] 1.45% and -12% | [4] -3.7% and -1.5% | [5] -0.3% and -13.2% | [6] -3.6% and -5.85%

CC(=O)OCC1OC(n2c(=S)n(-c3ccccc3)c(=O)c3cc(Br)ccc32)C(OC(C)=O)C(OC(C)=O)C1OC(C)=O (stereo unspecified)
inactive: [1] 4.85% and -36.2% | [2] -1.9% and -27.9% | [3] 1.4% and -26.9% | [4] 5.25% and 15.2% | [5] -14.6% and -0.3% | [6] 12.5% and -19.2%

COC(=O)C1(C)CCCC2(C)c3cc(OC)ccc3C=CC12 (stereo unspecified)
inactive: [1] 14.5% and 6.75% | [2] -1.8% and 8.1% | [3] -0.6% and 2.55% | [4] -0.6% and 4.75% | [5] 2.5% and 21.5% | [6] 4.45% and 1.2%

OCC(O)C(O)C(O)c1cnn(-c2ccccc2)n1 (stereo unspecified)
inactive: [1] 8.95% and 4.85% | [2] -5.4% and 1.9% | [3] -4.6% and -4.7% | [4] 1.75% and -3.7% | [5] -2.85% and -8.2% | [6] 14.6% and -0.05%

NNC(=O)NC(N)=O
inactive: [1] -48.6% and -20.2% | [2] -26.1% and -25.7% | [3] -27.2% and -9.95% | [4] -20.4% and -17.9% | [5] 1.2% and -27.1% | [6] -4.3% and -22.3%

C/C(=N\NC(N)=O)c1ccc(Cl)cc1
inactive: [1] 27.9% and 9.05% | [2] 10.8% and -3.65% | [3] 2% and -6.25% | [4] 9.6% and -8.65% | [5] -4.15% and 6% | [6] 7.3% and 10.7%

CC(=O)OCC1OC(n2cnc3c(N)ncnc32)C(OC(C)=O)C1OC(C)=O (stereo unspecified)
inactive: [1] 3.05% and 8.1% | [2] -8.9% and -3.3% | [3] 18.8% and 0.2% | [4] 14.2% and 11.4% | [5] 5.3% and -0.8% | [6] 18.1% and -0.25%

CCCCN(CCCC)CCCN
inactive: [1] 13.2% and 9.35% | [2] -1.45% and -6.9% | [3] -18.9% and -5.35% | [4] -11.6% and 9.8% | [5] 6.5% and -3.15% | [6] -9% and 11.7%

OCC1OC(n2cnc3cncnc32)C(O)C1O (stereo unspecified)
inactive: [1] 12.4% and 3.3% | [2] -40% and 24.9% | [3] 13.4% and 23.4% | [4] 12.3% and -35.8% | [5] -3.65% and 22.6% | [6] 2.15% and 29.9%

CC(=O)OC1COC(n2cnc3c(=S)nc[nH]c32)C(OC(C)=O)C1OC(C)=O (stereo unspecified)
inactive: [1] 24.2% and -2.35% | [2] -0.1% and -1.6% | [3] 21.3% and -16.4% | [4] 18.4% and -19.2% | [5] 0.7% and 1.65% | [6] 7.35% and -11.9%

CC1(C)Nc2ccccc2C(c2ccccc2)=NC1=O
inactive: [1] -2.7% and 4.8% | [2] -17.1% and -15.2% | [3] -7% and 0.85% | [4] -5.75% and -0.25% | [5] -4.7% and -4.6% | [6] 12.7% and 13.3%

CC1(C)OC2OC(C(COS(C)(=O)=O)OS(C)(=O)=O)C(OS(C)(=O)=O)C2O1 (stereo unspecified)
inactive: [1] 15.7% and -9.65% | [2] 2.6% and 9.75% | [3] 37.9% and 10.2% | [4] 16.4% and 20.6% | [5] 5.9% and 1.45% | [6] 16.2% and 8%

Cc1ccc(C(C)CCCO)cc1 (stereo unspecified)
inactive: [1] -11.6% and 6.8% | [2] -15.4% and -21.8% | [3] -16.8% and -6.55% | [4] -6.55% and -2.3% | [5] -22.2% and -6.35% | [6] -23.9% and -25.9%

N#CC(Cc1ccccc1)c1ccccc1 (stereo unspecified)
inactive: [1] -65.7% and 17.2% | [2] -12.5% and 11.1% | [3] -18.1% and 29.8% | [4] -24.8% and 1.75% | [5] 0.45% and -5% | [6] 3.45% and 6.45%

CC(N)(CCO)C(=O)O (stereo unspecified)
inactive: [1] 1.25% and -1.8% | [2] 11.9% and -3% | [3] -5.95% and -19.4% | [4] 1.4% and -18% | [5] -5.5% and 8.75% | [6] 3.95% and 7.2%

Oc1ccc[n+](Cc2ccccc2)c1
inactive: [1] -7.85% and -26.4% | [2] -24.1% and -43.9% | [3] -47.3% and -12.4% | [4] 7.35% and 24.6% | [5] -49.5% and -22.8% | [6] -21.8% and -11.4%
